Source: article PMC13494018

B1: design_619_5728adc2-0aea-404f-92dd-a4575c53f550_1814_dldesign_0_cycle1_af2pred (protein)
chain: DEELRKEVLEKIKELEAKAKEAAADPATQGLAVFLKNTAATARRELEKDAELGLAVVEAGEEGLAYLQAS
B2: design_619_5728adc2-0aea-404f-92dd-a4575c53f550_577_dldesign_0_cycle1_af2pred (protein)
chain: AESIAREAVAQIAALAAAGVADPAAKGEQATAILQTAAAAQKAIRAAGGPESLLNAVQAAAGAAIAALVA
B3: design_619_5728adc2-0aea-404f-92dd-a4575c53f550_1766_dldesign_0_cycle1_af2pred (protein)
chain: ADPAALAAIQEQRDKALKEIEEAAKEAKETTEEEARKKIVDAAHTATAQLAQIGVAHPAVAAEAGQAISEILDAGKRALEEAKKNA
B4: design_619_5728adc2-0aea-404f-92dd-a4575c53f550_649_dldesign_0_cycle1_af2pred (protein)
chain: GEELAKEVEKKAKEVLEKVKEKAKEIAAKGTPEQAREAKGLVARARAYAIAAVGAARTIPELAKRYLELAKKEAERL
B5: design_619_5728adc2-0aea-404f-92dd-a4575c53f550_1353_dldesign_0_cycle1_af2pred (protein)
chain: GETGEAKREGARVAARLGAAAVQLAAVDPEVAKKAQAAVGEVLEAMEAAAKDPSKVEEVKKAREKAEKALKEAEKTLA
B6: design_619_5728adc2-0aea-404f-92dd-a4575c53f550_447_dldesign_0_cycle1_af2pred (protein)
chain: EELVKKAKEETTKLLEKAKEEAPGLGTLALNSFNNGFKEGVKEAYERLKKLYEWVTANATTPEQKKVAELIKKAYEVAKKAAEA
B7: design_619_5728adc2-0aea-404f-92dd-a4575c53f550_1264_dldesign_0_cycle1_af2pred (protein)
chain: GEEAAKKAEKAVEALKQGAKEAAKGTPELAANTAKSYITMAKSIAKGAKRADGGEAAKKVEKKAKEAIAEAKKLAKAAA
B8: design_619_5728adc2-0aea-404f-92dd-a4575c53f550_1370_dldesign_0_cycle1_af2pred (protein)
chain: AAAAVAANRAAAAATAETYKAKGKAAAADPAAALAYYNAAGLYAGLAKGDPEAEFAKYKAEADALIAAAKA
B9: design_619_5728adc2-0aea-404f-92dd-a4575c53f550_1668_dldesign_0_cycle1_af2pred (protein)
chain: ARAVVEAAANELAAETLRAGWQAGETGDAIAARIRAILEAGREVAEELAARNPAVTLEEARAAVRERAERLLAEAAA
B10: design_619_5728adc2-0aea-404f-92dd-a4575c53f550_302_dldesign_0_cycle1_af2pred (protein)
chain: EREEVLREAIELLEKTAEAAKALGTPAGEILAASARALARLLREQRDEISLEGAKGYLELAKQLAAGVEAA
B11: design_619_5728adc2-0aea-404f-92dd-a4575c53f550_605_dldesign_0_cycle1_af2pred (protein)
chain: GQVAVNAAKGVAKTAISYAERLAKVEGEEGKKFLEEVKKETTKLVEEAKKSTPEKAQQLLAELVDLMKEVAERAAAAEAAAAAAAA
B12: design_619_5728adc2-0aea-404f-92dd-a4575c53f550_930_dldesign_0_cycle1_af2pred (protein)
chain: GEVKEQAEKELKKLEEAAKKTEEEAKKAAKAGATVAAAQIKATVKAALKNAKELFEKDPEQGLQAAKAALQVAETLLESAKGLIKAA
B13: design_619_5728adc2-0aea-404f-92dd-a4575c53f550_1779_dldesign_0_cycle1_af2pred (protein)
chain: SAATEIATRTAQAAIRAGEEALERAREALEGETGREEVEREVARIEAQAETLELLAEGSPEIAPTANAKAEEFRREAERLREEAE
B14: design_619_5728adc2-0aea-404f-92dd-a4575c53f550_1162_dldesign_0_cycle1_af2pred (protein)
chain: SPVEQYAKAQADMLKEAAGVDDATAQAFADYIVANPALATQAGAMTVAIVRAADAARAAAAAAAAAAAAAAAA
B15: design_619_5728adc2-0aea-404f-92dd-a4575c53f550_1087_dldesign_0_cycle1_af2pred (protein)
chain: GPEVAERVARSARGIAEVLRGLADSIRAAGGSPAAEERVRAAAEEAERLAREAEEAAGDAEVARRLAEEANRLLQEATAVAMADLQAV
B16: design_619_5728adc2-0aea-404f-92dd-a4575c53f550_1269_dldesign_0_cycle1_af2pred (protein)
chain: AKEEAKEKAKKLVEEAKKLAEAAIADPSQYPAQAAKMTKLAEEAAKLGKELDPEIFGEAAQEILRLLIQAAQAVN
B17: design_619_5728adc2-0aea-404f-92dd-a4575c53f550_1938_dldesign_0_cycle1_af2pred (protein)
chain: AKEEAKKLLEKTKKEAEKAVKEAEAGTPTTAAEQAVKVLEFGKEAVEKARELGDEETAEQIAQVTNEAVAKITKAAIAKAK
B18: design_619_5728adc2-0aea-404f-92dd-a4575c53f550_253_dldesign_0_cycle1_af2pred (protein)
chain: AAAAAEAAVAAAMAQINALVAEANRLLIEAQKTGNVELAKKAYELAEKAAAVGKATPALAKMAEALSKVVKEMAKATIKQAEAQA
B19: design_619_5728adc2-0aea-404f-92dd-a4575c53f550_1536_dldesign_0_cycle1_af2pred (protein)
chain: SAALEEARREFEAAVELLAEHPDLAAKVREGFELGVTDIGAGLALLTEARREALELGLEAAAREIRAGMAALLRAHL
B20: design_619_5728adc2-0aea-404f-92dd-a4575c53f550_1681_dldesign_0_cycle1_af2pred (protein)
chain: AEKAKQAAELAEVLAATAEQAPQLTPAQIAAVANTVAIGLKGLGEAKEAAELAEKAAEAAKRDKEEAVKLLREAAEALKKLAA
B21: design_619_5728adc2-0aea-404f-92dd-a4575c53f550_1124_dldesign_0_cycle1_af2pred (protein)
chain: ELEELRKEAEAKAAEARALAAEGAKYDPTAAALFNAALRFFEIAIRLAEEGGDPEEARAALDAGTTLLAAGRAVLAAAAAAAA
B22: design_619_5728adc2-0aea-404f-92dd-a4575c53f550_440_dldesign_0_cycle1_af2pred (protein)
chain: VTPEASKIAANSALALAKNILENVGVMSPEEAAGAVQVVVDLVKNSLPSEKEKHVEIAEVLKEAAKKNPANAAVLEAGAKAIEEIL
B23: design_619_5728adc2-0aea-404f-92dd-a4575c53f550_740_dldesign_0_cycle1_af2pred (protein)
chain: GAAEEARRLVEEVEAALKEAEAAAAADAAEGLRAAGELAVLAAEAAARALRLGDEEAFRRISAAIARATALAQQLAA
B24: design_619_5728adc2-0aea-404f-92dd-a4575c53f550_396_dldesign_0_cycle1_af2pred (protein)
chain: DEAKKQAEKHYKLAKEHLEKAIASKDEKEAKAHVSRARLNALAAASLDPSVAPEMLAMLKATAEALKDHPEAKAEAEEAAKLVAQLA
B25: design_619_5728adc2-0aea-404f-92dd-a4575c53f550_1912_dldesign_0_cycle1_af2pred (protein)
chain: AAQQQAQVAAAATQAVADQTIKVAEELGKYDPELAKKYKEEATKIKKQAQEAAKQGQQGLQQVNQLLSQALELLGEAAKKLREAK
B26: design_619_5728adc2-0aea-404f-92dd-a4575c53f550_521_dldesign_0_cycle1_af2pred (protein)
chain: GEEEELKKKQQEVAERAKEAAELAKEAAKLSGQTEVANAVEAAAKQAAAAAEADPSAVESQLKFVEQLLEIALAALAAAKAAAAAA
B27: design_619_5728adc2-0aea-404f-92dd-a4575c53f550_1864_dldesign_0_cycle1_af2pred (protein)
chain: MEEEKEKKEKEKLKKAKELLKKAKEMAENVAEYSVGEILRVATEAIRLATEAAKGKLKEEGKKVADEARKVAAEAARRALALQ
B28: design_619_5728adc2-0aea-404f-92dd-a4575c53f550_1117_dldesign_0_cycle1_af2pred (protein)
chain: SAAAAAAAGALAVEEAKRFAEEQLAYGKAEDPGVGMQAIATYANRKAVEYASDPATASAIVSIGVEAMEELARWRREREA
B29: design_619_5728adc2-0aea-404f-92dd-a4575c53f550_1042_dldesign_0_cycle1_af2pred (protein)
chain: DAKEHAERALELAKEAAESGSVALASRAMQELALAINADPALGAEAAKEAAKIFAKNPELAGFGEAAVAIAA
B30: design_619_5728adc2-0aea-404f-92dd-a4575c53f550_252_dldesign_0_cycle1_af2pred (protein)
chain: AAKEIAKQAQEAGKAAIAAAEALGKAKDPEEAKQMQEIAKALQQNAQAAAKAGDAKVAQAALNALRGLLRNAEAALAAAK
B31: design_619_5728adc2-0aea-404f-92dd-a4575c53f550_548_dldesign_0_cycle1_af2pred (protein)
chain: AALRHRTMAALFGRAVTLTGEAGRQAALNAAQMAAVLDPAAGAEFAAAIAEAAKATGDAGVHAVAAEFAAKEAAAAAAAAA
B32: design_619_5728adc2-0aea-404f-92dd-a4575c53f550_1867_dldesign_0_cycle1_af2pred (protein)
chain: AAEKAALLAAAEATLARAQEVLAQAKKYPEVQPLAAAALGYALAAQGAVLVDPATGKAFLAKAQALLAEAEAQIKALEA
B33: design_619_5728adc2-0aea-404f-92dd-a4575c53f550_1820_dldesign_0_cycle1_af2pred (protein)
chain: AEAAKRAAAEAAVKKAAELAAKADPALAKRILDAKTIAEGISAAFTAAAQLIQKDPELAAEIVKEAEKAA
B34: design_619_5728adc2-0aea-404f-92dd-a4575c53f550_437_dldesign_0_cycle1_af2pred (protein)
chain: AAAEEAALAKAKKEAAEAAVKAVEYAARAGDPALAAKATRLLHEAQLTTDLEEAKKYLEEIKKLLKEAKERAE
B35: design_619_5728adc2-0aea-404f-92dd-a4575c53f550_766_dldesign_0_cycle1_af2pred (protein)
chain: MLGAEWARQQARRTAERAAELLAADPAAGAAAFARARTIVELAKGIDPEVGKAAQAEVEAIEAQAKAAAAAA
B36: design_619_5728adc2-0aea-404f-92dd-a4575c53f550_1666_dldesign_0_cycle1_af2pred (protein)
chain: SEADAAALDELARLAGEVTGKPEEALALAEIAKQDPLALATLAAMARQARAASPEEAAQLARNAFQIMKALA
B37: design_619_5728adc2-0aea-404f-92dd-a4575c53f550_1575_dldesign_0_cycle1_af2pred (protein)
chain: AAWQALEIAKKAGLALAKSAAAMPNPEDAKKAAETAKDMVTATAQAVIDAGGDKEKAKALVEEVKKAAEAGVKAAKA
B38: design_619_5728adc2-0aea-404f-92dd-a4575c53f550_927_dldesign_0_cycle1_af2pred (protein)
chain: AAALDSARGEAAVTAAKLYGLAYKLDPELGAQAAAALAAILRDKATAVEGAKAAAAVAEKLKEKDPENAGELEKKLKELAEKLKAA

biological target: CD276, Q5ZPR3
Sequence (Q5ZPR3 whole entry): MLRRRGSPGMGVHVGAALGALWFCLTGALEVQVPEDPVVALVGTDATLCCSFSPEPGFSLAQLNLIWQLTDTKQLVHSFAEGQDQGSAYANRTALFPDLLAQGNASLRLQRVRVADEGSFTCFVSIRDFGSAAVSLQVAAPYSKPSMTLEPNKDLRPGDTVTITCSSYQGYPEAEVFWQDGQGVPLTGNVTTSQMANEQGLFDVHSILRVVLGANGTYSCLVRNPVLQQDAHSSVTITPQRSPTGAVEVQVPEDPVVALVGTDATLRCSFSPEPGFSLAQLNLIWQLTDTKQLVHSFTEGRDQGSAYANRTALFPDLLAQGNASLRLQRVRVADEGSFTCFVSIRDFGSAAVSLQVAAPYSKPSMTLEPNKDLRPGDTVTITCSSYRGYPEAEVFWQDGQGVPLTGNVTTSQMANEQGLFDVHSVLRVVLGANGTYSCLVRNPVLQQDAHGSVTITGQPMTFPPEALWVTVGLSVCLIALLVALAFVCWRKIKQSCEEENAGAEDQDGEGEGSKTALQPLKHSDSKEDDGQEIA

Binder	binding in a display sort
B1	not found (inactive)
B2	not found (inactive)
B3	not found (inactive)
B4	not found (inactive)
B5	not found (inactive)
B6	not found (inactive)
B7	not found (inactive)
B8	not found (inactive)
B9	not found (inactive)
B10	not found (inactive)
B11	not found (inactive)
B12	not found (inactive)
B13	not found (inactive)
B14	not found (inactive)
B15	not found (inactive)
B16	not found (inactive)
B17	not found (inactive)
B18	not found (inactive)
B19	not found (inactive)

Binder	binding in a display sort
B20	not found (inactive)
B21	not found (inactive)
B22	not found (inactive)
B23	not found (inactive)
B24	not found (inactive)
B25	not found (inactive)
B26	not found (inactive)
B27	not found (inactive)
B28	not found (inactive)
B29	not found (inactive)
B30	not found (inactive)
B31	not found (inactive)
B32	not found (inactive)
B33	not found (inactive)
B34	not found (inactive)
B35	binds (active)
B36	not found (inactive)
B37	not found (inactive)
B38	not found (inactive)
